This passage reports outcome and AC50 results from PubChem BioAssay (EPA / NIEHS).

Holding throughout (settings): mRNA level, 48 h; actives raise or lower the signal
Read-out in assay [1]: Intercellular Adhesion Molecule 1 (ICAM1), ICAM1 (gene 3383)
Description: LTEA_HepaRG_ICAM1: Life Technologies and Expression Analysis (LTEA) Assay for Intercellular Adhesion Molecule 1 (ICAM1) using HepaRG (AID 2283507). An outline of the steps:
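HepaRG, 48 h exposure, 8-pt half-log series from 100 uM, 0.5% DMSO vehicle, duplicates. Readout: TaqMan qRT-PCR mRNA, housekeeping-normalized (ACTB/GAPDH/POLR2A). Bidirectional curve fit vs DMSO baseline.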

Read-out in assay [2]: Insulin-like growth factor-binding protein 1 (IGFBP1), IGFBP1 (gene 3484)
Put plainly: LTEA_HepaRG_IGFBP1: Life Technologies and Expression Analysis (LTEA) Assay for Insulin-like growth factor-binding protein 1 (IGFBP1) using HepaRG (AID 2283508). An outline of the steps:
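qRT-PCR mRNA read-out (TaqMan, Fluidigm array), normalised to three housekeeping genes; HepaRG cells, 48 h exposure, 8-pt half-log series from 100 uM, 0.5% DMSO vehicle; bidirectional curve fit vs DMSO baseline.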

Read-out in assay [3]: Interleukin 6 (IL6), IL6 (gene 3569)
Description: LTEA_HepaRG_IL6: Life Technologies and Expression Analysis (LTEA) Assay for Interleukin 6 (IL6) using HepaRG (AID 2283509). In short, it runs like this:
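qRT-PCR read-out of IL6 transcript, normalized to three housekeeping genes, after 48 h chemical exposure of HepaRG cells; 8-point half-log series, top 100 uM, 0.5% DMSO vehicle. Bidirectional curve fitting against DMSO baseline.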

Read-out in assay [4]: Interleukin 6 Receptor (IL6R), IL6R (gene 3570)
Put plainly: LTEA_HepaRG_IL6R: Life Technologies and Expression Analysis (LTEA) Assay for Interleukin 6 Receptor (IL6R) using HepaRG (AID 2283510). An outline of the steps:
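IL6R transcript level by qRT-PCR after 48 h chemical exposure (8-point, half-log, max 100 uM, 0.5% DMSO vehicle) of HepaRG cells in serum-free induction medium. Normalized to three housekeeping genes; curves fitted in both directions relative to DMSO.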

Read-out in assay [5]: Potassium channel subfamily K member 1 (KCNK1), KCNK1 (gene 3775)
Description: LTEA_HepaRG_KCNK1: Life Technologies and Expression Analysis (LTEA) Assay for Potassium channel subfamily K member 1 (KCNK1) using HepaRG (AID 2283511). In short, it runs like this: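 HepaRG, 48 h exposure, 8-pt half-log series top 100 uM, 0.5% DMSO vehicle, duplicates. Readout: KCNK1 transcript by qRT-PCR (Fluidigm array), housekeeping-normalized; bidirectional curve fit relative to DMSO baseline.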

Read-out in assay [6]: JUN Transcription Factor, JUN (gene 3725)
Description: LTEA_HepaRG_JUN: Life Technologies and Expression Analysis (LTEA) Assay for JUN Transcription Factor using HepaRG (AID 2283513). In short, it runs like this:
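mRNA measured by TaqMan qRT-PCR after 48 h chemical exposure of HepaRG cultures; normalization to three housekeeping genes. Duplicate eight-point half-log curves from 100 uM in 0.5% DMSO; gain or loss fitted against DMSO baseline.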

Read-out in assay [7]: Lipase C (LIPC), LIPC (gene 3990)
Put plainly: LTEA_HepaRG_LIPC: Life Technologies and Expression Analysis (LTEA) Assay for Lipase C (LIPC) using HepaRG (AID 2283514). An outline of the steps: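 HepaRG, 48 h exposure, 8-pt half-log series from 100 uM in 0.5% DMSO, duplicates. Readout: LIPC mRNA by Fluidigm qRT-PCR, housekeeping-normalized (ACTB/GAPDH/POLR2A). Gain or loss fitted bidirectionally against DMSO baseline.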

Read-out in assay [8]: Lipoprotein lipase (LPL), LPL (gene 4023)
Description: LTEA_HepaRG_LPL: Life Technologies and Expression Analysis (LTEA) Assay for Lipoprotein lipase (LPL) using HepaRG (AID 2283515). In short, it runs like this:
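HepaRG, 48 h exposure, 8-pt half-log dilutions from 100 uM, 0.5% DMSO vehicle, duplicates; qRT-PCR (Fluidigm array) of LPL mRNA vs housekeeping genes; bidirectional curve fit relative to DMSO baseline.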

Read-out in assay [9]: MicroRNA 122 (MIR122), gene 406906
Description: LTEA_HepaRG_MIR122: Life Technologies and Expression Analysis (LTEA) Assay for MicroRNA 122 (MIR122) using HepaRG (AID 2283516). Further: the transcript read is the microRNA miR-122. An outline of the steps: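 Expression measured by microfluidic qRT-PCR with three housekeeping genes for normalisation, after 48 h treatment of HepaRG cultures. Eight concentrations (top 100 uM, half-log steps, 0.5% DMSO vehicle) in duplicate; gain or loss fitted relative to vehicle.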

Read-out in assay [10]: matrix metalloproteinase-10 (MMP10), MMP10 (gene 4319)
Description: LTEA_HepaRG_MMP10: Life Technologies and Expression Analysis (LTEA) Assay for matrix metalloproteinase-10 (MMP10) using HepaRG (AID 2283517). An outline of the steps: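 Transcript levels come from Fluidigm qRT-PCR normalized to three housekeeping genes, with curves fitted bidirectionally against 0.5% DMSO. Human HepaRG cells were dosed for 48 hours at concentrations up to 100 uM.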

Read-out in assay [11]: Nuclear factor NF-kappa-B p105 subunit (Homo sapiens) (UniProt P19838)
Description: LTEA_HepaRG_NFKB1: Life Technologies and Expression Analysis (LTEA) Assay for Nuclear Factor Kappa B Subunit 1 (NFKB1) using HepaRG (AID 2283521).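 On outcome: differentiated human HepaRG liver cells in serum-free induction medium; TaqMan qRT-PCR transcript normalised to ACTB GAPDH and POLR2A housekeeping genes.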 In short, it runs like this: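 Human HepaRG cells receive eight half-log concentrations, highest 100 uM, for 48 h. NFKB1 expression is then quantified by qRT-PCR and analysed for up- or down-regulation relative to 0.5% DMSO vehicle.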

Read-out in assay [12]: Protein phosphatase 2A (PPP2R4), PTPA (gene 5524)
Description: LTEA_HepaRG_PPP2R4: Life Technologies and Expression Analysis (LTEA) Assay for Protein phosphatase 2A (PPP2R4) using HepaRG (AID 2283522). In short, it runs like this:
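Expression was quantified by Fluidigm qRT-PCR normalised to three housekeeping genes after 48 h treatment. Human HepaRG cells received an 8-point series from 100 µM downward by half-logs, in duplicate with 0.5% DMSO vehicle and 1 mM phenobarbital as induction control.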

Read-out in assay [13]: Phosphatase and tensin (PTEN), PTEN (gene 5728)
Put plainly: LTEA_HepaRG_PTEN: Life Technologies and Expression Analysis (LTEA) Assay for Phosphatase and tensin (PTEN) using HepaRG (AID 2283523). An outline of the steps:
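HepaRG, 48 h exposure, 8-pt half-log series from 100 uM top, 0.5% DMSO vehicle, duplicates. Readout: Fluidigm qRT-PCR of PTEN transcript; housekeeping normalization (ACTB, GAPDH, POLR2A). Gain or loss fitted relative to DMSO baseline.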

Read-out in assay [14]: solute carrier (SLC22A1), SLC22A1 (gene 6580)
Put plainly: LTEA_HepaRG_SLC22A1: Life Technologies and Expression Analysis (LTEA) Assay for solute carrier (SLC22A1) using HepaRG (AID 2283524).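 On AC50: differentiated human HepaRG liver cells in serum-free induction medium.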 An outline of the steps: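 qRT-PCR readout (TaqMan, Fluidigm arrays) of SLC22A1 transcript, normalized to three housekeeping genes; bidirectional curve fit relative to 0.5% DMSO vehicle. Differentiated human HepaRG cells, 48 h chemical exposure, top concentration 100 uM, half-log steps, eight points.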

Read-out in assay [15]: Pyruvate Dehydrogenase Kinase 4 (PDK4), PDK4 (gene 5166)
Put plainly: LTEA_HepaRG_PDK4: Life Technologies and Expression Analysis (LTEA) Assay for Pyruvate Dehydrogenase Kinase 4 (PDK4) using HepaRG (AID 2283525). An outline of the steps:
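HepaRG (human liver line), 48 h chemical exposure, 8-pt half-log CRC top 100 uM, 0.5% DMSO vehicle, duplicates. Readout: TaqMan qRT-PCR of PDK4 mRNA, housekeeping-normalized; gain/loss fit relative to DMSO baseline.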

Read-out in another assay: MYC, MYC (gene 4609)
Description: LTEA_HepaRG_MYC: Life Technologies and Expression Analysis (LTEA) Assay for MYC using HepaRG (AID 2283518). In short, it runs like this: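 qRT-PCR read-out of MYC transcript (Fluidigm TaqMan, housekeeping-normalized) after 48 h chemical exposure of HepaRG cells; eight concentrations, top 100 uM, half-log steps. Bidirectional curve fitting against 0.5% DMSO vehicle baseline.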

Read-out in assay [16]: matrix metalloproteinase-3 (MMP3), MMP3 (gene 4314)
Put plainly: LTEA_HepaRG_MMP3: Life Technologies and Expression Analysis (LTEA) Assay for matrix metalloproteinase-3 (MMP3) using HepaRG (AID 2283519). In short, it runs like this: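 qRT-PCR read-out of MMP3 mRNA (normalised to three housekeeping genes) in HepaRG liver cells after 48 h chemical exposure; 8-point half-log series, top 100 uM, 0.5% DMSO vehicle. Bidirectional curve fitting against DMSO baseline.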

Read-out in assay [17]: Paternally Expressed 10 (PEG10), PEG10 (gene 23089)
Description: LTEA_HepaRG_PEG10: Life Technologies and Expression Analysis (LTEA) Assay for Paternally Expressed 10 (PEG10) using HepaRG (AID 2283520). In short, it runs like this:
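PEG10 transcript measured by Fluidigm qRT-PCR, normalized to three housekeeping genes, in HepaRG cells treated 48 h (highest 100 uM, half-log steps, 0.5% DMSO vehicle). Cells plated 48 h before switching to serum-free induction medium.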

Read-out in assay [18]: Keratin 19 (KRT19), KRT19 (gene 3880)
Put plainly: LTEA_HepaRG_KRT19: Life Technologies and Expression Analysis (LTEA) Assay for Keratin 19 (KRT19) using HepaRG (AID 2283512). An outline of the steps:
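HepaRG, 48 h chemical exposure, 8-pt half-log CRC from 100 uM, 0.5% DMSO vehicle, duplicates. Readout: TaqMan qRT-PCR of KRT19 mRNA, housekeeping-normalized (ACTB/GAPDH/POLR2A). Bidirectional fit vs DMSO baseline.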

Calls of active or inactive are those of the source. How the source made its calls: active means hit-call score of the fitted dose curve at least 0.9, where 1 is the maximum; inactive means score below 0.9.

Chain of Nuclear factor NF-kappa-B p105 subunit (Homo sapiens) (P19838 whole entry, looked up): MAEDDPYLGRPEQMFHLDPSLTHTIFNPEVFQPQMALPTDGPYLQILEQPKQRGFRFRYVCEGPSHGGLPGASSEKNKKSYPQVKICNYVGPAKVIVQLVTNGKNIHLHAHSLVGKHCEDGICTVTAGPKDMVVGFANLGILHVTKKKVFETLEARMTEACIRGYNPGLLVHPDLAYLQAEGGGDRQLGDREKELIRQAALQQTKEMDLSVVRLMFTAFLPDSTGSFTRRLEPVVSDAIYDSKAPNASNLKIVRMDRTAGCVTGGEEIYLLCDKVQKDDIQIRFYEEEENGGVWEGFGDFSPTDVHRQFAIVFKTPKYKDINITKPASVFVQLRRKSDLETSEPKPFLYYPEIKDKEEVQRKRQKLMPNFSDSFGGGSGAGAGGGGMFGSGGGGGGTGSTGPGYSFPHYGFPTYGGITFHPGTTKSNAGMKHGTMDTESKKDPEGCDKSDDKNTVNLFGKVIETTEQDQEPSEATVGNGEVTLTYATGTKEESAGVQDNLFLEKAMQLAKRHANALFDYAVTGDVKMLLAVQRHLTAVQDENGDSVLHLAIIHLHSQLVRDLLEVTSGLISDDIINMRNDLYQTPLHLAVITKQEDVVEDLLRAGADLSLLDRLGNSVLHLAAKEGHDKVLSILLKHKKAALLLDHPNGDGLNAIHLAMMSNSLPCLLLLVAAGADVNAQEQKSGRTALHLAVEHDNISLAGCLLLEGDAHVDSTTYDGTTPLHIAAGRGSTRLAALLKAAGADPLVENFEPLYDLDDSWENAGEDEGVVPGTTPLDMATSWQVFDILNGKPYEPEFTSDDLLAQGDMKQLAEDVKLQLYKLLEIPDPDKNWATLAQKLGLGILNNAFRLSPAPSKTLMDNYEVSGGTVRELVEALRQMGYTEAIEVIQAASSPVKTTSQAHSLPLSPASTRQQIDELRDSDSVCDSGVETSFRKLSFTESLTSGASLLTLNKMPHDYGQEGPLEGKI

Take `CO[C@H]1/C=C/O[C@@]2(C)Oc3c(C)c(O)c4c(O)c(c(/C=N/N5CCN(C)CC5)c(O)c4c3C2=O)NC(=O)/C(C)=C\C=C\[C@H](C)[C@H](O)[C@@H](C)[C@@H](O)[C@@H](C)[C@H](OC(C)=O)[C@@H]1C`: the call in assay [1], in [2], in assay [3], in [4], in [5] and in assay [6] was inactive. The molecule was called inactive in [7], in assay [8], in assay [9], in assay [10], in assay [11] and in [12]. In addition, the result in [13], in assay [14] and in [15] was inactive.
As for `CCCCCCCCCCCCO`, the call in assay [1], in [2], in [3], in assay [4], in assay [5] and in [6] was inactive. Besides, the outcome in [7] was “inactive”; in assay [8], “inactive”; in [9], “inactive”; in assay [10] it was “inactive”; in the assay with MYC, MYC (gene 4609), “inactive”; in assay [16] it was “inactive”. The result in assay [17], in assay [12], in assay [13], in [14] and in [15] was inactive.
For the molecule `CC1=CC(=O)/C(=C(/C)O)C(=O)O1`, the call in assay [1], in [2], in [3], in [4], in [5] and in assay [18] was inactive. The molecule was called inactive in [6], in assay [7], in [8], in [10], in assay [17] and in assay [12]. Besides, the molecule was called inactive in [13], in assay [14] and in [15].
As for `O=c1ccc2ccccc2o1`, the molecule was called inactive in [1], in assay [2], in assay [3], in assay [4], in [5] and in [18]. The outcome in [6] was “inactive”; in assay [7], “inactive”; in assay [8], “inactive”; in assay [10], “inactive”; with MYC, MYC (gene 4609) it was “inactive”; in [17], “inactive”. Besides, the result in assay [11], in [12], in assay [13], in assay [14] and in [15] was inactive.
Take `O=C1CCC(C2CCCCC2)CC1`: the call in [1], in assay [2], in assay [3], in [4], in [5] and in assay [6] was inactive. Also, the outcome is “inactive” in [7]; “inactive” in assay [8]; “inactive” in assay [9]; “inactive” in assay [10]; “inactive” with MYC, MYC (gene 4609); “inactive” in [16]. The outcome in assay [17], in assay [11], in [12], in [13], in assay [14] and in assay [15] was inactive.
As usually defined, the AC50 is the concentration giving half of the maximal activity seen. Consider `CN(C)C(=O)C1(N2CCCCC2)CCN(CC[C@@]2(c3ccc(Cl)c(Cl)c3)CN(C(=O)c3ccccc3)CCO2)CC1`, for which the AC50 in assay [1] is 47.2 µM (active); in assay [2], 21.6 µM (active); in assay [3] it was 22.1 µM (active); in [5], 14.9 µM (active); in [6], 31 µM (active); in assay [8] it was 24.8 µM (active). Also, the AC50 is 10.9 µM (active) in assay [9]; 77.1 µM (active) in [10]; 80.3 µM (active) in [11]; 27.2 µM (active) in [12]; 27.6 µM (active) in assay [14]. For the same molecule, the outcome in assay [4], in assay [18], in [7], in assay [16], in [17] and in assay [13] was inactive. Further, the molecule was called inactive in assay [15].
